Laboratory results taken from PubChem BioAssay.

The compounds below were run against E3 ubiquitin-protein ligase XIAP (Homo sapiens) (UniProt P98170) (assay: XIAP binders, primary screen, biophysical, small-molecule microarray, fluorescence 635 nm (AID 1181;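 also: score merges 667 nm emission and signal to noise over triplicate slides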)). Conditions: small-molecule microarray binding, higher = more signal.
Chain of E3 ubiquitin-protein ligase XIAP (Homo sapiens) (P98170 whole entry, looked up): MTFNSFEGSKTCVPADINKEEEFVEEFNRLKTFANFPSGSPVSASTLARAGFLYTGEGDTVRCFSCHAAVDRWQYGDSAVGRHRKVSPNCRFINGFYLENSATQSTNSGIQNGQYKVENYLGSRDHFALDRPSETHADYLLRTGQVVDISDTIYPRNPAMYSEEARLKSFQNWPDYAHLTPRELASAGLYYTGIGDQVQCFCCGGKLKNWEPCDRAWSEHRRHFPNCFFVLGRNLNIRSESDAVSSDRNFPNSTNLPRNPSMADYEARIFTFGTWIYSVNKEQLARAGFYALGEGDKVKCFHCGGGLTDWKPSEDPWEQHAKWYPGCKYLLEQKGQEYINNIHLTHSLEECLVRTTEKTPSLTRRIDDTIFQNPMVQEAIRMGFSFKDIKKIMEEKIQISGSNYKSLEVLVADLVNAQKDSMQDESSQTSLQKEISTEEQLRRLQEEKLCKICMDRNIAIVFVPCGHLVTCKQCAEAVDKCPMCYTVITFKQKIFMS

Row | Structure (SMILES) | composite z-score
1 | COCCOC(=O)N1C(=O)[C@@]2(c3cc(C#Cc4ccc(OC)cc4)ccc31)[C@H](c1ccc(OCCO)cc1)N1[C@H](c3ccccc3)[C@H](c3ccccc3)OC(=O)[C@H]1[C@@H]2C(=O)NC[C@H](O)c1ccccc1 | 0.115
2 | CC1CC/C=C\[C@H]2OC34C=CCN(Cc5ccccc5)C(=O)[C@H]3N(CCCCCCO)C(=O)[C@@H]4C2C(=O)O1 (stereo not given in full) | -0.0741
3 | [N-]=[N+]=Nc1ccccc1[C@@H]1OC(c2ccc(OCCCO)cc2)=N[C@]1(CCS(=O)(=O)c1ccccc1)C(=O)NCC(O)CO (stereo not given in full) | -0.201
4 | COC(=O)[C@@]1(Cc2ccccc2)[C@H]2c3cc(C(=O)N(C)C)n(CCSC(=N)N)c3C[C@H]2CN1C(=O)c1ccccc1 | -0.0592
5 | CC(C)[Si](C#CCCc1ccccc1)(O[C@H](c1ccccc1)c1cn(Cc2ccccc2)nn1)C(C)C | -0.0117
6 | O=C(NCc1ccc(F)cc1)[C@H]1C[C@H]2C(=O)N3CCC[C@H]3C(=O)N2[C@H]1c1ccc(O)cc1 | 0.33
7 | COC(=O)[C@]1(Cc2ccccc2)N=C(c2ccc(OCCCO)cc2)O[C@@H]1c1ccccc1CN=[N+]=[N-] | 0.0159
8 | CC(C)C[C@@H]1NC(=O)[C@@H]2C[C@H](C(=O)NCCCCCCNC(=O)CS)[C@H](c3cccc(OCCO)c3)N2C1=O | -0.122
9 | O=C1O[C@@H](c2ccccc2)[C@@H](c2ccccc2)N2[C@@H](c3ccc(OCCO)cc3)[C@]3(C(=O)Nc4ccc(C#CCCO)cc43)[C@@H](C(=O)O)[C@H]12 | 0.104
10 | CCCC[C@H]1C[C@@H]1[C@@H]1N(C(C)=O)[C@H](c2cccc(OC)c2)CC12CC2 | -0.0416
